Bioassay records as filed in PubChem BioAssay.
PLK1 PBD block = PLK1 (human) polo-box domain binding inhibition. AID 720504. 360,000 tested, 2.8% active. Potency, µM, actives largely listed as inhibitors. P53350. Plk1 PBD binding of FITC phosphopeptide, fluorescence polarization; further: series mostly up to about 57 µM; nearly all actives have a fitted effect of over 65% in size
Target sequence (P53350 whole entry, looked up, the tested form may be a part): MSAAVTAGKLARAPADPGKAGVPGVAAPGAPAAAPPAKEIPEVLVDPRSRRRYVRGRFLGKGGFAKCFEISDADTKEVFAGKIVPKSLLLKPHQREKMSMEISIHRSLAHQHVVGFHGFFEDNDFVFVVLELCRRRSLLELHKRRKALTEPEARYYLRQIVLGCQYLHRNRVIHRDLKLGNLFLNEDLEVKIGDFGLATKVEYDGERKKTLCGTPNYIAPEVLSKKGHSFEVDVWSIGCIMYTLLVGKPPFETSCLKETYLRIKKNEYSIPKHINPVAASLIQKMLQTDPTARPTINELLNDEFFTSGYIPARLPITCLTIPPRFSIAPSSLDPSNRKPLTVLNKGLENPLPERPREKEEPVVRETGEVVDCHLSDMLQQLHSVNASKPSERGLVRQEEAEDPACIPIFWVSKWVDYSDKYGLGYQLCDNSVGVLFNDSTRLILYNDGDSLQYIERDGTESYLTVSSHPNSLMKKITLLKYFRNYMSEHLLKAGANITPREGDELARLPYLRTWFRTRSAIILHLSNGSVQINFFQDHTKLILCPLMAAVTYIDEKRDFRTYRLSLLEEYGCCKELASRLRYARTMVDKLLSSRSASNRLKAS
JMJD2A Tudor inh = JMJD2A Tudor domain (human) inhibition | O75164 | AlphaScreen JMJD2A-Tudor / H3K4me3 peptide binding | Potency, µM (doses to about 114 µM), hits mostly inhibitors | 390,000 tested, 4.4% active | AID 504339; further: nearly all actives have a fitted effect of over 50% in size
HP1b chromo inh = blocks HP1-beta chromodomain binding to methylated histone tails; Potency, µM (titrated, usually from 114 µM), actives largely listed as inhibitors; P83916; 390,000 tested, 0.56% active; AlphaScreen HP1-beta / biotin-H3K9me3 peptide binding; AID 540317; further: nearly all actives have a fitted effect of over 70% in size
Target sequence (P83916 whole entry, looked up): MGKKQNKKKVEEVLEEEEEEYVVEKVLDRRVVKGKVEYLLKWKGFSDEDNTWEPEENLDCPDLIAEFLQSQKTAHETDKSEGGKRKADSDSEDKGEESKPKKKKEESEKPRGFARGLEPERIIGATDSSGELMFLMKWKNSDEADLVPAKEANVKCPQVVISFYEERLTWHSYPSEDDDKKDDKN
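HP1-beta protein (50 nM final) preincubated 30 min at room temperature with biotinylated H3(1-18)K9me3 peptide (50 nM) in PBS pH 7.4, 0.01% Tween-20, then compound added for 30 min. AlphaScreen streptavidin donor/nickel chelate acceptor beads (10 ug/mL final), 30 min dark, luminescence read.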
G9a inh = G9a (human) methyltransferase inhibition | 350,000 tested, 8.8% active | AID 504332 | G9a H3K9 monomethylation, AlphaScreen, 2 h | Q96KQ7 | Potency, µM (top dose mostly 102 µM), actives largely listed as inhibitors; further: nearly all actives have a fitted effect of over 75% in size
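Methyltransferase reactions run at room temperature for 2 h (20 nM enzyme, 500 nM biotin-H3K9 peptide, 20 uM SAM) after a 15 min compound preincubation; product detected by AlphaScreen beads and anti-H3K9me1 antibody.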
Sfp PPTase inh = blocks B. subtilis Sfp PPTase activity | Potency, µM, hits mostly inhibitors | Biochemical Sfp PPTase activity, qHTS | Q9F4F7 | 310,000 tested, 3.5% active;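 further: the enzyme is Sfp with the accession as filed and its product quenches rhodamine fluorescence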
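After 15 min at room temperature with compound, 15 nM Sfp received 5 uM rhodamine-CoA plus 12.5 uM BHQ-2-ybbR (50 mM Hepes pH 7.6, 10 mM MgCl2). Rate came from the fluorescence difference over 30 min, ex 525/em 598 nm.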
BAZ2B block = blocks human BAZ2B; Q9UIF8; AlphaScreen BAZ2B-H3K14Ac peptide displacement; Potency, µM (series often up to 114 µM), hits mostly inhibitors; 360,000 tested, 4.4% active; AID 504333; further: nearly all actives have a fitted effect of over 60% in size
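Compounds, titrated to a top concentration of 110 uM, were incubated 30 min at room temperature with preformed BAZ2B/acetyl-K14 H3 peptide complex (50 nM each). Proximity signal was measured by AlphaScreen after 20 min with beads.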
A number is an active result; ! = not active in a repeat; [ ] = dose if it differs, or a comment. Shown are actives, neighbours in structure and some others; about 12% of the full set was active somewhere. The call rests on the fitted dose curve; in most records, active means well fitted curve in the direction sought with a large enough effect; inconclusive means small, poorly fitted or top-dose-only effect, or another doubt; inactive means no such curve, though single readings can be large; an effect the other way counts as inactive or inconclusive.

What do the screens show for `Cc1noc(C)c1C(=O)OCC(=O)Nc1c(F)cccc1F`?
PLK1 PBD block: 8.44µM; JMJD2A Tudor inh: inconclusive; HP1b chromo inh: inactive; G9a inh: inactive; Sfp PPTase inh: inactive

How did CSC1=NSC2=NC(=O)/C(=C\c3ccc(OC(=O)c4ccco4)cc3)C(=N)N12 do in these assays?
PLK1 PBD block: inconclusive; JMJD2A Tudor inh: inactive; HP1b chromo inh: inactive; G9a inh: inconclusive; Sfp PPTase inh: inactive; BAZ2B block: inconclusive

How did CC1=CC(=O)[C@@H]2C[C@H]1C2(C)C do in these assays?
Sfp PPTase inh: inactive

Results for CCOC(=O)c1c(-c2ccccc2)oc2cc(CN(C)C)c(O)c(CN(C)C)c12 ?
PLK1 PBD block: inactive; JMJD2A Tudor inh: 50µM; HP1b chromo inh: inactive

Results for O=C1N=C(N2CCN(c3ccccc3)CC2)S/C1=C\c1ccco1 ?
PLK1 PBD block: inactive; JMJD2A Tudor inh: inconclusive; HP1b chromo inh: inactive; G9a inh: 40µM; Sfp PPTase inh: inactive; BAZ2B block: 50µM

How did N#Cc1nc(NCCCCO)nc(Nc2ccccc2)n1 do in these assays?
JMJD2A Tudor inh: inactive

How did COc1ccc2c(c1)c(C)cc[n+]2Cc1ccccc1 do in these assays?
PLK1 PBD block: inactive; JMJD2A Tudor inh: inactive; HP1b chromo inh: inactive; G9a inh: inactive; Sfp PPTase inh: inactive; BAZ2B block: inactive

How did CCC(C)c1ccc(OCCn2ccnc2)cc1 (stereo not given) do in these assays?
PLK1 PBD block: inactive; JMJD2A Tudor inh: 20µM; HP1b chromo inh: inactive; G9a inh: inconclusive; Sfp PPTase inh: inactive; BAZ2B block: 50µM

What do the screens show for `CCC(=O)Nc1sc2c(c1C(=O)Nc1ccc(Br)cc1)CCCCC2`?
JMJD2A Tudor inh: inconclusive; HP1b chromo inh: inactive; G9a inh: inconclusive; BAZ2B block: inactive

What do the screens show for `O=C(CSc1nc2c([nH]c3ccccc32)c(=O)n1-c1ccccc1F)Nc1ccccc1C(F)(F)F`?
JMJD2A Tudor inh: inactive; HP1b chromo inh: inactive; G9a inh: inactive; BAZ2B block: inactive

Results for COc1ccc(C(CCN2CCN(c3ccccc3)CC2)c2c(OC)cc(OC)c3c(-c4ccccc4)cc(=O)oc23)cc1 (stereo not given) ?
PLK1 PBD block: inactive; JMJD2A Tudor inh: inconclusive; HP1b chromo inh: inactive; G9a inh: inconclusive; Sfp PPTase inh: inactive; BAZ2B block: inconclusive

What do the screens show for `COCCOCCn1c(/C=C/c2ccccc2)nc2ccccc21`?
PLK1 PBD block: 19µM; JMJD2A Tudor inh: inconclusive; HP1b chromo inh: inactive; G9a inh: inactive; Sfp PPTase inh: inactive; BAZ2B block: inactive

What do the screens show for `CCn1c(COc2ccc(Cl)cc2)nnc1SCc1nc2ccccc2[nH]1`?
PLK1 PBD block: inactive; JMJD2A Tudor inh: inactive; HP1b chromo inh: inactive; Sfp PPTase inh: inactive; BAZ2B block: inactive

What do the screens show for `Cc1ccc(OCC(=O)Nc2ccc(S(=O)(=O)N3CCCC3)cc2)cc1`?
PLK1 PBD block: inactive; JMJD2A Tudor inh: inactive; HP1b chromo inh: inactive; G9a inh: 79µM; Sfp PPTase inh: inactive; BAZ2B block: inactive

What do the screens show for `COC(=O)c1[nH]c(C)c(/C(O)=C2\C(=O)C(=O)N(CCN3CCOCC3)C2c2ccco2)c1C` (stereo not given)?
PLK1 PBD block: inactive; JMJD2A Tudor inh: inactive; HP1b chromo inh: inactive; G9a inh: 50.1µM; Sfp PPTase inh: inactive; BAZ2B block: inactive

How did Cc1cc(OCC(O)CN2CCN(c3ccccn3)CC2)cc(C)c1Cl (stereo not given) do in these assays?
PLK1 PBD block: inactive; JMJD2A Tudor inh: inconclusive; HP1b chromo inh: inactive; G9a inh: 45µM; Sfp PPTase inh: inactive; BAZ2B block: inconclusive

Results for Cc1ccc(S(=O)(=O)Nc2c(O)ccc3ccccc23)cc1 ?
PLK1 PBD block: 6.7µM; JMJD2A Tudor inh: inconclusive; HP1b chromo inh: inconclusive

Results for COc1ccc(N2CCN(C(=O)C(=O)c3c(C)n(C)c4ccccc34)CC2)cc1 ?
PLK1 PBD block: inactive; JMJD2A Tudor inh: inconclusive; HP1b chromo inh: inactive; G9a inh: 5µM; Sfp PPTase inh: inactive; BAZ2B block: inconclusive

How did CC(=O)OCC1=C(C(=O)O)N2C(=O)C(NC(=O)Cn3nc(C(F)F)c(Cl)c3C)C2SC1 (stereo not given) do in these assays?
PLK1 PBD block: inactive; JMJD2A Tudor inh: inactive; HP1b chromo inh: inactive; G9a inh: 50µM; Sfp PPTase inh: inactive; BAZ2B block: inactive

Results for CCn1cc2c(n1)-c1c(oc(C(=O)Nc3ccc(Br)cc3F)c1C)CC2 ?
JMJD2A Tudor inh: inactive; HP1b chromo inh: inactive; G9a inh: inactive; BAZ2B block: inactive

How did COc1ccc(CCNC(=O)c2ccc3c(c2)NC(=O)C(CSCc2cc(C)ccc2C)N3)cc1OC (stereo not given) do in these assays?
G9a inh: 1.8µM; Sfp PPTase inh: 45µM; BAZ2B block: inactive

Results for Cc1csc(=O)n1CCC(=O)OCC(=O)N(C)c1c(N)n(Cc2ccccc2)c(=O)[nH]c1=O ?
PLK1 PBD block: inactive

Results for Cc1ccc(S(=O)(=O)CCOC(=O)CNC(=O)OCc2ccccc2)cc1 ?
PLK1 PBD block: inactive

Results for O=c1[nH]c(=O)n(C2CCCCC2)c(O)c1C1=Nc2ccccc2SC(c2ccc(Cl)cc2)C1 (stereo not given) ?
JMJD2A Tudor inh: inactive; HP1b chromo inh: inactive; G9a inh: inactive; BAZ2B block: inactive

Results for O=C(c1cccc(F)c1)N1CCC2(CC1)CCN(c1ncccn1)CC2 ?
G9a inh: inactive[12.7 µM]; Sfp PPTase inh: inactive

What do the screens show for `COc1ccc(OCC(=O)NC(=O)c2ccccc2OC)c([N+](=O)[O-])c1`?
PLK1 PBD block: inactive; JMJD2A Tudor inh: inactive; HP1b chromo inh: inactive; G9a inh: 50.1µM; BAZ2B block: inactive

Results for CCc1n[nH]c(=S)n1/N=C/c1ccc(NC(C)=O)cc1 ?
PLK1 PBD block: inconclusive; JMJD2A Tudor inh: 5µM; HP1b chromo inh: inactive; G9a inh: 8.9µM; Sfp PPTase inh: inactive; BAZ2B block: inconclusive
